Source: the antibiotic and cytotoxicity screens of Wong et al. (2023)
Hit rate of the full screen: of about 39,000 compounds, about 3,300 (8.5%) were called active. This excerpt belongs to a sample that is enriched for actives.

Tested on: HepG2
Experiment: cytotoxicity call (relative viability < 0.9)
Settings: 10 µM

SMILES | cytotoxicity call
Cc1ccc(S(=O)(=O)N(C)C[C@@H]2OCCCC[C@H](C)Oc3ccc(NC(=O)Cc4ccccc4)cc3C(=O)N([C@H](C)CO)C[C@H]2C)cc1 | inactive
C[C@H]1CN([C@@H](C)CO)C(=O)Cc2cc(NC(=O)Nc3ccc4c(c3)OCO4)ccc2O[C@@H]1CN(C)C(=O)Nc1ccc(C(F)(F)F)cc1 | inactive
CC(C)NC(=O)N(C)C[C@H]1Oc2ccc(NC(=O)Cn3cnnn3)cc2C(=O)N([C@@H](C)CO)C[C@H]1C | inactive
Cc1cccc(S(=O)(=O)N2C[C@@H](O)COC[C@H]3O[C@H](CC(=O)NCc4ccc(Cl)c(Cl)c4)CC[C@@H]32)c1 | inactive
C[C@H](CO)N1C[C@H](C)[C@@H](CN(C)Cc2ccccc2)Oc2c(NC(=O)c3cnccn3)cccc2C1=O | inactive
O=C(C[C@H]1CC[C@H]2[C@@H](COC[C@@H](O)CN2S(=O)(=O)c2ccc(F)cc2)O1)NCCN1CCCCC1 | inactive
C[C@@H]1CN([C@H](C)CO)C(=O)Cc2cc(NS(=O)(=O)c3cccs3)ccc2O[C@@H]1CN(C)S(C)(=O)=O | inactive
C[C@@H]1CCCCO[C@H](CN(C)C(=O)Nc2ccc(C(F)(F)F)cc2)[C@@H](C)CN([C@H](C)CO)C(=O)c2cc(NS(C)(=O)=O)ccc2O1 | inactive
CN1CCN(S(=O)(=O)c2ccc(CN)cc2)CC1 | inactive
COc1ccc(S(=O)(=O)N(C)C[C@@H]2Oc3c(NS(=O)(=O)c4ccccc4)cccc3C(=O)N([C@H](C)CO)C[C@H]2C)cc1 | inactive
C[C@H]1CCCCO[C@@H](CN(C)C(=O)C2CCCCC2)[C@@H](C)CN([C@@H](C)CO)C(=O)c2cc(NC(=O)Nc3ccccc3)ccc2O1 | inactive
C[C@@H]1CN([C@@H](C)CO)C(=O)c2cc(Br)cnc2O[C@H]1CN(C)Cc1ccccc1C(=O)O | inactive
C[C@@H]1CN([C@@H](C)CO)C(=O)c2cc(NC(=O)Nc3cccc4ccccc34)ccc2O[C@H]1CN(C)Cc1ccc(C(F)(F)F)cc1 | active
C[C@H](CO)N1C[C@H](C)[C@@H](CN(C)C(=O)NC2CCCCC2)OCCCC[C@H](C)Oc2ccc(NC(=O)c3ccccc3)cc2C1=O | active
COc1ccc(S(=O)(=O)Nc2ccc3c(c2)C(=O)N([C@H](C)CO)C[C@H](C)[C@H](CN(C)Cc2ccc(-c4ccccc4)cc2)O3)cc1 | inactive
C[C@@H]1CN([C@H](C)CO)C(=O)c2cc(NC(=O)Nc3ccccc3)ccc2O[C@@H]1CN(C)Cc1ccc(-c2ccccc2)cc1 | active
CNC(=O)C(=O)NC[C@H]1CCCN1S(=O)(=O)c1cccs1 | inactive
C[C@@H]1CN([C@H](C)CO)C(=O)c2c(c3ccccc3n2C)-c2ccccc2CO[C@H]1CN(C)C(=O)Nc1cccc(Cl)c1Cl | inactive
C[C@H]1CN([C@@H](C)CO)C(=O)c2cccc(NC(=O)C3CC3)c2O[C@@H]1CN(C)C(=O)Nc1ccc2c(c1)OCO2 | inactive
O=c1[nH][nH]c(=O)c(Cl)c1Cl | inactive
CCS(=O)(=O)N[C@@H]1C=C[C@H](CC(=O)NCc2ccccn2)O[C@@H]1CO | inactive
C[C@@H]1CCCCO[C@@H](CN(C)Cc2ccccc2)[C@H](C)CN([C@H](C)CO)C(=O)c2cc(NC(=O)Nc3ccc4c(c3)OCO4)ccc2O1 | inactive

SMILES | cytotoxicity call
CO[C@H]1O[C@H](CO)[C@@H](OC(=O)c2ccc(Br)cc2)[C@@H]2OC(=O)[C@@H](Cc3ccccc3)C/C=C/C[C@H](Cc3ccccc3)C(=O)O[C@@H]12 | inactive
COc1ccc(-c2cc(=O)c3c(O)cc(O[C@@H]4O[C@H](CO[C@@H]5O[C@@H](C)[C@H](O)[C@@H](O)[C@H]5O)[C@@H](O)[C@H](O)[C@H]4O)cc3o2)cc1O | inactive
C[C@@H]1CCCCO[C@H](CN(C)Cc2ccncc2)[C@H](C)CN([C@@H](C)CO)C(=O)c2cc(NC(=O)NC3CCCCC3)ccc2O1 | active
COc1ccc(C#Cc2ccc3c(c2)[C@]2(C(=O)N3)[C@H](C(=O)N3CCCCCCC3)[C@H]3C(=O)O[C@H](c4ccccc4)[C@H](c4ccccc4)N3[C@@H]2c2ccc(O)cc2)cc1 | active
C[C@@H]1CN([C@@H](C)CO)C(=O)c2cc(NC(=O)CCCN(C)C)ccc2O[C@H]1CN(C)Cc1ccccc1 | inactive
O=C(NO)c1cccc(C(=O)N/N=C/[C@H](O)[C@@H](O)[C@H](O)[C@H](O)CO[C@H]2O[C@H](CO)[C@H](O)[C@H](O)[C@H]2O)c1 | inactive
NCc1ccccc1-c1ccco1 | inactive
C[C@@H]1CN([C@H](C)CO)C(=O)Cc2cc(NC(=O)Nc3ccc4c(c3)OCO4)ccc2O[C@@H]1CN(C)Cc1ccc(C(F)(F)F)cc1 | active
Cc1noc(C)c1S(=O)(=O)Nc1ccc2c(c1)C(=O)N([C@@H](C)CO)C[C@@H](C)[C@H](CN(C)Cc1ccccc1)OCCCC[C@H](C)O2 | inactive
COc1ccccc1C(=O)Nc1ccc2c(c1)C(=O)N(C)[C@@H]1CC[C@H](CC(=O)NCCc3ccncc3)O[C@H]1CO2 | inactive
O=C(C[C@H]1CC[C@H]2[C@@H](COC[C@@H](O)CN2S(=O)(=O)c2ccc(F)cc2)O1)N[C@@H]1CCN(Cc2ccccc2)C1 | inactive
Cc1ccc(S(=O)(=O)N(C)C[C@@H]2OCCCC[C@H](C)Oc3ccc(NC(=O)c4ccccc4)cc3C(=O)N([C@H](C)CO)C[C@H]2C)cc1 | active
COc1ccc(S(=O)(=O)Nc2ccc3c(c2)C(=O)N([C@@H](C)CO)C[C@@H](C)[C@@H](CN(C)C(=O)Nc2ccc(C(F)(F)F)cc2)OCCCC[C@H](C)O3)cc1 | inactive
Cn1c(=O)c2c(ncn2CC(=O)N2CCN(c3ccccc3F)CC2)n(C)c1=O | inactive
O=C(C[C@H]1C[C@@H]2c3cc(NC(=O)c4ccc5c(c4)OCO5)ccc3O[C@@H]2[C@@H](CO)O1)NCc1ccc(Oc2ccccc2)cc1 | active
C[C@H]1CN([C@@H](C)CO)C(=O)Cc2cc(NS(=O)(=O)c3cccs3)ccc2O[C@@H]1CN(C)S(=O)(=O)c1cn(C)cn1 | inactive
C[C@H]1CN([C@@H](C)CO)C(=O)Cc2cc(NC(=O)CCC(F)(F)F)ccc2O[C@H]1CN(C)Cc1ccc(Oc2ccccc2)cc1 | inactive
Cc1ccc(S(=O)(=O)N(C)C[C@H]2OCCCC[C@@H](C)Oc3ccc(NS(=O)(=O)c4ccc(Cl)cc4)cc3C(=O)N([C@H](C)CO)C[C@H]2C)cc1 | inactive
CC(C)=CCCC(C)=CCCC(C)=CCO [trans,trans-FARNESOL ] | inactive
C[C@H](CO)N1C[C@H](C)[C@@H](CN(C)Cc2ccc(-c3ccccc3)cc2)Oc2ccc(NS(=O)(=O)c3ccccc3)cc2C1=O | inactive
Cl.NC[C@H](N)C(=O)O | inactive
CNC[C@H]1Oc2ccc(NS(=O)(=O)c3cn(C)cn3)cc2CC(=O)N([C@@H](C)CO)C[C@H]1C | inactive

SMILES | cytotoxicity call
C#CC1(O)CCC2C3CCC4=CC(=O)CCC4C3CCC21C (stereo not given) | inactive
C[C@@H]1CN([C@@H](C)CO)C(=O)c2cc(NS(=O)(=O)c3ccccc3)ccc2O[C@@H](C)CCCCO[C@H]1CN(C)C(=O)Nc1ccc(C(F)(F)F)cc1 | inactive
COc1cccc(S(=O)(=O)N2C[C@H](O)COC[C@@H]3O[C@H](CC(=O)NCCCN4CCOCC4)CC[C@H]32)c1 | inactive
COc1ccc(CN2C[C@H](C)[C@H](OC)CN(C)C(=O)c3cc(NC(=O)c4nc5ccccc5s4)ccc3OC[C@@H]2C)cc1 | inactive
C[C@@H]1CCCCO[C@H](CN(C)C(=O)Nc2ccc(C(F)(F)F)cc2)[C@H](C)CN([C@@H](C)CO)C(=O)c2cc(NC(=O)C3CCCCC3)ccc2O1 | inactive
C[C@H](CO)N1C[C@H](C)[C@H](CN(C)S(=O)(=O)c2ccc(Cl)cc2)OCCCC[C@H](C)Oc2ccc(NC(=O)Nc3cccc4ccccc34)cc2C1=O | inactive
COc1ccc(S(=O)(=O)N(C)C[C@@H]2Oc3ncc(-c4ccccc4)cc3C(=O)N([C@H](C)CO)C[C@@H]2C)cc1 | inactive
C[C@H]1CN([C@@H](C)CO)C(=O)c2cccc(NC(=O)Nc3ccc(C(F)(F)F)cc3)c2O[C@@H]1CN(C)C(=O)Nc1ccccc1 | active
C[C@@H]1CN([C@H](C)CO)C(=O)Cc2cc(NC(=O)Nc3ccc4c(c3)OCO4)ccc2O[C@@H]1CN(C)C(=O)Nc1ccc(C(F)(F)F)cc1 | active
C[C@@H]1CN([C@@H](C)CO)C(=O)c2cccc(NC(=O)c3ccc(-c4nccs4)cc3)c2O[C@H]1CN(C)C(=O)Nc1ccc(F)cc1 | inactive
CCOC(=O)C1=C(C)NC(C)=C(C(=O)OC)C1c1cccc(Cl)c1Cl (stereo not given) | inactive
COc1ccc(CN(C)C[C@H]2Oc3ccc(NC(=O)CCCCCC(=O)Nc4ccccc4N)cc3CC(=O)N([C@H](C)CO)C[C@H]2C)cc1 | inactive
Cc1noc(C)c1NC(=O)Nc1ccc2c(c1)C(=O)N([C@H](C)CO)C[C@@H](C)[C@@H](CN(C)Cc1ccc(Cl)c(Cl)c1)OCCCC[C@H](C)O2 | active
CN1CCN(C(=O)C[C@@H]2CC[C@H]3[C@H](COc4ccc(NC(=O)c5cscn5)cc4C(=O)N3C)O2)CC1 | inactive
COc1cc(CC=Cc2ccccc2)c(OC)cc1O | inactive
C[C@H](CO)N1C[C@H](C)[C@@H](CN(C)S(=O)(=O)c2cccs2)OCCCC[C@H](C)Oc2ccc(NC(=O)Nc3ccc(F)cc3)cc2C1=O | inactive
COc1ccc(NC(=O)Nc2cccc3c2O[C@@H](CN(C)Cc2ccc(Cl)c(Cl)c2)[C@@H](C)CN([C@H](C)CO)C3=O)cc1 | active
COc1ccc(NC(=O)N(C)C[C@H]2OCCCC[C@H](C)Oc3ccc(NC(=O)Nc4ccc5c(c4)OCO5)cc3C(=O)N([C@H](C)CO)C[C@@H]2C)cc1 | inactive
C[C@H]1CN([C@@H](C)CO)C(=O)c2cccc(NS(=O)(=O)c3ccc(F)cc3)c2O[C@H]1CN(C)Cc1ccc(-c2ccccc2)cc1 | inactive
CC(C)NC(=O)Nc1ccc2c(c1)CC(=O)N([C@H](C)CO)C[C@@H](C)[C@H](CN(C)Cc1ccc(Oc3ccccc3)cc1)O2 | inactive
C[C@@H]1CN([C@H](C)CO)C(=O)c2cccc(NC(=O)c3ccc(-c4nccs4)cc3)c2O[C@H]1CN(C)C(=O)Nc1ccc2c(c1)OCO2 | inactive
